# Bioassay records (PubChem BioAssay)
# Sm TGR inh – blocks Schistosoma mansoni thioredoxin glutathione reductase. 360,000 compounds, 3% hits. Q962Y6. purified TGR, DTNB reduction, TNB absorbance 405 nm. Potency, µM (top dose mostly 114 µM), without a hit: at the highest dose activity change, negative = inhibition, most hits filed as inhibitors; further: on the % scale 0 is the no-effect control and ±100 the full control effect; nearly all actives have a fitted effect of over 60% in size
#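 TGR 20 nM + NADPH 100 uM (dispensed conc.), cpd preinc 15 min RT; start with NADPH (500 uM addition) then DTNB (15 mM addition). Kinetic TNB absorbance, 405 nm filter. Four-parameter Hill fit across titration.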
# NS1 inh – blocks influenza NS1 protein function. AID 2326. Potency, µM (highest dose often 46.1 µM), without a hit: top-dose activity, positive = more growth. 270,000 compounds, 0.4% hits; calls by dose curve; further: actives are rising curves; nearly all actives have a fitted effect of over 50% in size
#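 Compounds were scored for reversing the slow growth caused by influenza A NS1 in S. cerevisiae, measured by optical density at 600 nm. Assay medium contained 2% galactose at pH 6.0; NS1-free yeast of the same strain were the positive control.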
# RE007 growth inh – less growth of the S. pombe RE007 Vpr strain | 360,000 compounds, 0.21% hits | AID 651644 | Potency, µM (highest dose often 92.2 µM), for the others: at the top dose activity change, negative = less growth, hits mostly inhibitors | S. pombe RE007 Vpr strain, BacTiter-Glo ATP luminescence, 24 h; active means well fitted falling curve with a large enough effect; inconclusive means small, poorly fitted or top-dose-only effect; inactive means no such curve, though single readings can be large or run the other way; further: on the % scale 0 is the no-effect control and ±100 the full control effect; nearly all actives have a fitted effect of over 50% in size
#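 Fission yeast RE007 carrying one integrated HIV-1 vpr copy, seeded at OD 0.01 in PMG+AL medium with 23 nL pinned compound. Grown 24 h at 30 degrees; viability read by BacTiter-Glo luminescence after 5 min.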
# TbPYK inhibitor – inhibitors of Trypanosoma brucei pyruvate kinase | TbPYK enzyme, Kinase-Glo Plus ATP luminescence, 45 min | Potency, µM (highest dose often 76.8 µM), without a hit: top-dose activity, negative = inhibition, hits mostly inhibitors | 410,000 compounds, 0.12% hits | AID 624173; further: on the % scale 0 is the no-effect control and ±100 the full control effect; nearly all actives have a fitted effect of over 50% in size
#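 Quantitative HTS: titrated library compounds versus trypanosomal pyruvate kinase in TEA buffer (pH 7.2) containing KCl, MgCl2, BSA and Tween-20. Reactions were initiated with ADP, 130 uM final. Kinase-Glo Plus luminescence was read after 45 min at RT.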
# FBPA Giardia inh – Giardia lamblia aldolase inhibition; A8B2U2; purified Giardia FBPA; Potency, µM (highest dose often 59.6 µM), for the others: at the top dose activity, negative = inhibition, hits mostly inhibitors; 290,000 compounds, 0.71% hits; further: on the % scale 0 is the no-effect control and ±100 the full control effect; nearly all actives have a fitted effect of over 55% in size
# Target sequence (A8B2U2 whole entry, looked up): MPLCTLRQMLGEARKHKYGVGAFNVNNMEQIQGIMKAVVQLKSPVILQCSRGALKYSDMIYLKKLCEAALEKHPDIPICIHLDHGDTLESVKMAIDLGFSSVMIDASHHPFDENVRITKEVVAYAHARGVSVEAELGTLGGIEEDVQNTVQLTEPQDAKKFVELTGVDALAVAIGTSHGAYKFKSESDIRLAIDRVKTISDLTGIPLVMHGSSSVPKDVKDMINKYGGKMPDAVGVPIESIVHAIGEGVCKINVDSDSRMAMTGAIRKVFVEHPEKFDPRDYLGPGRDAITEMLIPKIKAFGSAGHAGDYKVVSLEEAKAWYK
#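 Giardia FBPA (40 nM reagent) was preincubated 10 min at RT with compound (up to 57.5 uM final), then substrate plus GAPDH/TPI/NAD/arsenate coupling system with diaphorase/resazurin was added; resorufin fluorescence (525/598 nm) was read after 20 min.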
# LmPK inh – blocks Leishmania mexicana pyruvate kinase activity | Q27686 | purified LmPK, Kinase-Glo ATP luminescence, 1 h | Potency, µM (titrated, usually from 57.5 µM), inactives show at the highest dose activity change, negative = inhibition, hits mostly inhibitors | 290,000 compounds, 0.37% hits; further: on the % scale 0 is the no-effect control and ±100 the full control effect
# Target sequence (Q27686 whole entry, looked up): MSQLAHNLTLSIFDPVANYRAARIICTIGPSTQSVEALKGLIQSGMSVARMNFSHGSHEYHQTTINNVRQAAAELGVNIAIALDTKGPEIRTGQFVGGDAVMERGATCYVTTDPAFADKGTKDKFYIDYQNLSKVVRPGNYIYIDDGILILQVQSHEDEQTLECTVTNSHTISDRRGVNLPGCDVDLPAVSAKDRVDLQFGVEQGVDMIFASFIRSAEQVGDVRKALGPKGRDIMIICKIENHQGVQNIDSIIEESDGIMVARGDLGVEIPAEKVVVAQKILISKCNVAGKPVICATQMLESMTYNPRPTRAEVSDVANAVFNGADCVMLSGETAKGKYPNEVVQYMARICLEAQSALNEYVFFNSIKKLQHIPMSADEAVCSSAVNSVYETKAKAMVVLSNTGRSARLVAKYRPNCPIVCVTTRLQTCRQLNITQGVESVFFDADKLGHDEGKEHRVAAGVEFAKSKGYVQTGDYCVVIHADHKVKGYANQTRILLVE
#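 qHTS format; LmPK 0.1 nM; substrates PEP 0.5 mM and ADP 0.1 mM. One-hour room-temperature incubation, then coupled luciferase luminescence; 0.5 nM enzyme wells mark activation.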
# Numbers without * were called inactive; ? = inconclusive; . = no result given; ! = not active in a repeat; [ ] = dose if it differs, or a comment. The list is not random: actives were taken first. Their share in the collection is about 3.5%. Unless noted, the call rests on the fitted dose curve; in most records, active means well fitted curve in the direction sought with a large enough effect; inconclusive means small, poorly fitted or top-dose-only effect, or another doubt; inactive means no such curve, though single readings can be large; an effect the other way counts as inactive or inconclusive. Potency means the concentration at half of the fitted maximal effect.
SMILES,Sm TGR inh,NS1 inh,RE007 growth inh,TbPYK inhibitor,FBPA Giardia inh,LmPK inh
CCOc1cc(C(c2c(C)[nH]n(-c3ccccc3)c2=O)c2c(C)[nH]n(-c3ccccc3)c2=O)ccc1O,3.16µM*,.,.,-0.4%,.,.
O=C(CN1C(=O)CCS(=O)(=O)c2ccccc21)Nc1ccc(Cl)cc1,50.1µM*,15.3%,2.7%,2.0%,-6.6%,-1.7%
COc1ccc(S(=O)(=O)NCC(c2ccco2)S(=O)(=O)c2cccs2)cc1OC (stereo not drawn),0.282µM*,.,.,-4.6%,.,.
C/C(=N\NC(=O)C1CC1)c1ccc(Cl)cc1,-3.7%,2.5%,-0.9%,2.9%,1.8%,-2.1%
CSC1=NC(C)(C)C=C(/C=C/c2c(Cl)cccc2Cl)N1,15.8µM*,.,-10.6%,-6.5%,-18.9%,1.6%
Cc1c(Cl)cccc1NC(=O)C(=O)NCCc1csc(-c2cccc(F)c2)n1,-0.6%,.,.,2.8%,.,.
Cc1cccc(OCCCSc2nc3ccccc3[nH]2)c1,7.3%,-260.2%,44.7µM*,2.7%,-2.6%,2.7%
CCc1nc(N2CCN(C(C)=O)CC2)c2c3c(sc2n1)CC(C(C)(C)C)CC3 (stereo not drawn),0.1%,?,7.0%,0.4%,7.3%,1.0%
CCOCCCn1c(SCC(=O)NCCCOC)nc2c(sc3ccccc32)c1=O,8.2%,.,.,-13.8%,.,.
O=C1NC(=S)N(C2CC2)C(=O)/C1=C/c1ccc2c(c1)CCN2CCCCl,?,-4.5%,-10.7%,?,?,-24.0%
CCC(=O)Nc1ccc2nc(SCc3ccccc3)sc2c1,3.2%,.,.,-3.0%,.,.
CCCCCCCCCCCCCCCCn1cc[n+](C)c1,13.1%,-90.3%,14.1µM*,-2.3%,1.9%,3.1%
Cc1ccc(C2NC(=O)c3c(sc(C)c3C)N2)c(O)c1 (stereo not drawn),25.1µM*,-15.0%,0.2%,-22.4%,-18.5%,0.2%
COC(=O)CCCC1=CC2=C(c3ccccc3)C(=O)C(C)(OC(=O)C3CCCC3)C(=O)C2=CN1CCN1CCOCC1 (stereo not drawn),35.5µM*,3.6%,-1.6%,-1.0%,?,-2.5%[11.5 µM]
COc1cc(NC(=O)c2cc3nc(-c4ccccc4)cc(-c4ccccc4)n3n2)c(OC)cc1Cl,1.5%,.,.,-2.1%,.,.
CN(C)c1ccc(N/C=C/C(=O)c2ccccc2)cc1,-15.8%,-13.7%,-14.2%,?,?,5.62µM*
O=C(CSc1nnc(-c2ccncc2)n1Cc1ccco1)Nc1ccccc1Cl,-22.5%,3.1%,1.7%,-1.5%,3.3%,0.9%
COc1ccc(N/C=C(\[N+](=O)[O-])S(=O)(=O)c2ccccc2)cc1,?,6.8%,-1.0%,4.6%,-9.5%,0.4%
CCc1nc(N2CCN(C(=O)CCl)CC2)c2c3c(sc2n1)CC(C)CC3 (stereo not drawn),15.8µM*,-121.6%,-9.7%,4.9%,-19.2%,-0.6%
Cc1ccc(-c2nc(C)c(CCNS(=O)(=O)c3ccc(F)c(C(F)(F)F)c3)s2)cc1,-12.8%,.,.,6.7%,.,.
CCN1c2ccccc2-c2nc(SCC(=O)Nc3cccc(C)c3C)ncc2S1(=O)=O,-0.1%,.,.,-3.3%,.,.
Cc1cc2nc(-c3ccc(OCc4ccc(F)cc4)cc3)cc(C(F)(F)F)n2n1,4.4%,.,.,-4.9%,.,.
CCCCCCSc1ccc([C@@H]2[C@H]3C(=O)N(C)C(=O)[C@H]3[C@]3(C(=O)OC)CCCCN23)cc1OC,?,.,-6.2%,-8.9%,.,.
Clc1ccccc1N1CCN(Cc2c[nH]c3ccccc23)CC1,.,.,-14.0%,36.1%,.,.
COc1ccc(CCNC(=O)/C=C/c2ccco2)cc1,10µM*,3.1%,-9.3%,?,7.0%,1.7%
SMILES,Sm TGR inh,NS1 inh,RE007 growth inh,TbPYK inhibitor,FBPA Giardia inh,LmPK inh
C#CCOCCOCCOCCNc1nc(N2CCN(C(=O)[C@H]([C@@H](C)CC)n3cc([C@@H](N)CC(C)C)nn3)CC2)nc(N2CCN(C(=O)[C@H]([C@@H](C)CC)n3cc([C@@H](N)CC(C)C)nn3)CC2)n1,28.2µM*,-1.7%,12.5%,-1.9%,-10.3%,3.2%
O=C(Nc1ccc(OCc2ccccc2)cc1)Nc1ccccc1C(=O)NCCCN1CCOCC1,1.2%,0.3%,-27.1%,?,5.4%,14.1µM*
COC(=O)c1ccc([C@H]2Nc3ccc(S(=O)(=O)Nc4cccc(C)c4)cc3[C@H]3C=CC[C@H]32)cc1,25.1µM*,.,.,-4.6%,.,.
Cc1ccc(C(=O)N/C(=C/c2ccco2)C(=O)N2CCC(C)CC2)cc1,50.1µM*,8.9%,0.6%,-6.0%,-16.3%,-5.6%
O=C(NCCc1csc(-c2cccc(F)c2)n1)c1cccs1,5.1%,.,.,1.8%,.,.
COc1ccc(/C=C2\CCC(C3CCCC3)C2=O)cc1 (stereo not drawn),-0.2%,0.4%,0.4%,-3.1%,5.3%,-2.8%
O=C(O)COc1ccccc1/C=N/Nc1ccc(S(=O)(=O)N2CCOCC2)cc1[N+](=O)[O-],-7.6%,.,1.6%,3.8%,8.2%,1.2%
Cc1ccc2oc(-c3ccc(C)c(NC(=O)c4ccc(-c5ccccc5[N+](=O)[O-])o4)c3)nc2c1,6.3%,.,.,-3.2%,.,.
O=C(Nc1ccc(N2CCN(C(=O)c3ccccc3)CC2)cc1)c1ccc(Br)o1,-10.0%,?,-21.5%,-2.7%,-11.7%,2.3%
CN(C)CC1CC/C(=C\c2ccc(O)cc2)C1=O (stereo not drawn),.,.,11.2µM*,?,.,.
CCOc1ccc(CN2C(=O)c3ccccc3Sc3ccc(C(=O)OC)cc32)cc1,1.3%,.,.,-5.3%,.,.
Cc1ccccc1OCC(=O)N/N=C/c1sc(=O)n(Cc2cccc(C(=O)O)c2)c1Cl,?,?,-16.1%,5.4%,8.7%,5.8%
COc1ccc(N2CCN(CC(=O)c3ccccc3)CC2)cc1,12.6µM*,-1.2%,-11.5%,-15.1%,-20.3%,-6.4%
Oc1ccc(/C=N/N2CCN(C3c4ccccc4-c4ccccc43)CC2)cc1O,10µM*,?,-3.5%,-13.1%,-16.3%,1.8%
O=C(CN1CCN(c2ccccc2F)CC1)NC(=O)NCc1ccco1,28.2µM*,.,-3.2%,-6.0%,-2.6%,-1.8%
CCOC(=O)c1cc(-c2ccccc2)n(CCC(=O)Nc2ccc(C(F)(F)F)cc2)c1C,6.8%,.,.,7.5%,.,.
CS(=O)(=O)c1ccc(C(=O)OCc2nnc(-c3ccc(Cl)cc3)o2)cc1[N+](=O)[O-],2.51µM*,-8.1%,-4.3%,1.2%,2.0%,6.8%
O=C(OCc1nnc(-c2ccc(Cl)cc2)o1)c1ccc(O)cc1,-6.0%,.,-3.7%,-0.4%,6.3%,4.2%
Cc1ccc(NC(=S)Nc2cccc3cnccc23)cc1,44.7µM*,-2.6%,-13.4%,-17.7%,?,-9.8%
CC(C)(C)NC(=O)CCCCCCCC(=O)NC(C)(C)C,0.0%,6.4%,9.1%,1.0%,3.2%,-1.1%
COc1ccc(NC(=O)c2ccccn2)cc1,-26.3%,-13.7%,?,-28.9%,-4.4%,11.2µM*
